Laboratory results: PubChem BioAssay AID1845227 (National Center for Advancing Translational Sciences (NCATS), 2023)
Results filed as inconclusive are left out. A number with no mark means an inactive call. The source made the active and inactive calls. Calls follow the shape of the dose curve; as a rule, active = well fitted inhibition curve with a large enough effect; inconclusive = small, poorly fitted or top-dose-only effect; inactive = no such curve, though single readings can be large or run the other way.
Potency is read from the fitted curve at half-maximal effect.

These compounds were tested against Luciferin 4-monooxygenase (Photinus pyralis) (UniProt P08659) (assay: Confirmatory firefly luciferase (FLuc) qHTS assay for identification of artifact compounds). Details: purified FLuc enzyme, luminescence, 5 min; series mostly up to 38.9 µM; activity change, negative = inhibition: at the top concentration.
Source text: PI: Alexander Tropsha Ph.D. UNC Eshelman School of Pharmacy University of North Carolina, Chapel Hill, North Carolina Hits from high-throughput screening (HTS) of chemical libraries are often false positives due to their interference with the assay detection technology. In response to this problem, we generated the largest publicly available library of chemical liabilities and developed a free webtool to predict HTS artifacts, both of which are described herein. More specifically, we generated, curated, and integrated HTS datasets for thiol reactivity, redox activity, and luciferase (firefly and nano) activity. Using these curated datasets, we developed and validated several Quantitative Structure-Interference Relationship (QSIR) models to predict nuisance behavior. […] These models were employed for virtual profiling of the National Center for Advancing Translational Science's (NCATS) in-house library, and 256 compounds for each assay were selected for the experimental validation of nuisance behavior. The BA for these external predictions ranged from 58 to 78% for compounds within the applicability domains of the models. […] The models developed in this study, along with aggregation models previously developed by our group (SCAM Detective) were implemented in "Liability Predictor," an online tool which may be used as part of chemical library design or for triaging HTS hits. Both the models and the curated datasets are publicly available at https://liability.mml.unc.edu/.
PROTOCOL TABLE SEQUENCE No. (e.g., 1, 2, 3, etc.); […] (e.g., Cells, Incubation, Reagent, etc.); VALUE; DESCRIPTION. 1; Reagent; 3 uL; Luciferase substrate mixture. 2; Compounds and control; 16 nL; Kalypsis pin tool (Wako USA) equipped with a 1536-well pin head. 3; Incubation; 15 min. 4; Reagent; 1 uL; Luciferase enzyme. 5; Incubation; 5 min. 6; Detection; Luminescence, ViewLux microplate reader. NOTES (numbers refer to Sequence numbers above) 1. 3 uL of luciferase substrate mixture containing D-luciferin and ATP (final concentrations of 10 uM and 10 uM, respectively) in assay buffer (10 mM Mg-acetate, 0.01% Tween-20, 0.05% bovine serum albumin, 50 mM Tris acetate, pH 7.6) was dispensed into all wells of a 1536-well assay plate (solid-bottom white plate; Greiner Bio One, Monroe, NC). 2. A Wako Pin-tool (Wako Automation, Richmond, VA) was used to transfer 16 nL of compounds (consisting of 7-plates in qHTS format, final concentration range 18.3 nM to 114 uM) or control PTC124 (final concentration range 1.22 nM to 40 uM). 3. 15 min. incubation at room temperature protected from light. 4. 1 uL of luciferase enzyme (final concentration 10 nM, Photinus pyralis luciferase) or buffer was dispensed for a final assay volume of 4 uL. 5. Plates were centrifuged (121xg, 15 seconds) and incubated for 5 minutes. 6. Samples were read for luminescence on a ViewLux CCD imager (PerkinElmer). Data were normalized to no-enzyme (0% activity) and no-inhibitor (DMSO; 100%) controls and the resulting percent inhibition data were fitted to a 4-parameter Hill equation using NCATS in-house software.
For `COc1cccc(NCc2ccc(O)c3ncccc23)n1`, the “activity change, negative = inhibition” value was 10.5%.
In the case of `CC(NC(=O)CSc1nc(-c2ccccc2F)nc2cc(=O)[nH]n12)c1nc2ccccc2n1C` (stereo not given), the “activity change, negative = inhibition” value is reported as -1.81%.
With `COc1ccc(C2Nc3ccccc3C(=O)N2CCCN(C)C)cc1COc1ccc(NC(C)=O)cc1` (stereo not given) the “activity change, negative = inhibition” value was 2.59%.
With `CC1OC(OCC2OC(Oc3cc(O)c4c(c3)OC(c3ccc(O)cc3)CC4=O)C(O)C(O)C2O)C(O)C(O)C1O` (stereo not given) the “activity change, negative = inhibition” value was -4.14%.
For `CCCc1cc(=O)[nH]c(Nc2cc(C)ccc2OC)n1`, the “activity change, negative = inhibition” value was -0.205%.
In the case of `C[C@@H]1OC(OC2C(OC3CC[C@@]4(C)C5CC=C6C7CC(C)(C)CC[C@@]7(C(=O)O)CCC6(C)C5(C)CCC4[C@]3(C)CO)OCC(O)C2O)C(O)C(O)C1O` (stereo not given in full), the “activity change, negative = inhibition” value is reported as -2.24%.
With `COc1ccc(C2Nc3ccccc3C(=O)N2Cc2ccccc2)cc1Oc1ccc(NC(C)=O)cc1` (stereo not given) the “activity change, negative = inhibition” value was 4.88%.
With `CC(C)=CCC/C(C)=C/C=O` the “activity change, negative = inhibition” value was -2.39% [at 78.4 µM].
For `CC(CCc1ccccc1)NC(=O)Cn1c(=O)nc(-c2ccccc2F)c2cc(Cl)ccc21` (stereo not given), the “activity change, negative = inhibition” value was -4.2%.
`Clc1ccc(-c2noc3ncnc(N4CCCCC4)c23)cc1` was tested, and the “activity change, negative = inhibition” value was 3%.
With `Cc1cc(Cl)ccc1NC(=O)c1cc2ccccn2n1` the Potency was 8.64 µM (active).
`COc1cc(Br)c(/C=C(\C#N)c2nc3ccccc3[nH]2)cc1OC` was tested, and the “activity change, negative = inhibition” value was 24.2%.
In the case of `CCC(CC)c1nn2c(=O)cc(COc3ccc(NC(=O)c4ccccc4C)cc3)nc2s1`, the “activity change, negative = inhibition” value is reported as -1.2%.
With `O=c1oc2ccc(Br)cc2cc1-c1csc(-c2ccc(Cl)cc2)n1` the “activity change, negative = inhibition” value was 1.83%.
In the case of `CCN(Cc1cccc(S(=O)(=O)O)c1)c1ccc(C(=C2C=CC(=[N+](CC)Cc3cccc(S(=O)(=O)O)c3)C=C2)c2ccccc2S(=O)(=O)[O-])cc1`, the Potency is reported as 12.2 µM (active).
For `COCCNC(=O)CCCn1c(SCC(=O)Nc2cccc(C)c2)nc2c(sc3ccccc32)c1=O`, the “activity change, negative = inhibition” value was -5.42%.
For `CCCS(=O)(=O)N1CC(=O)N(c2ccc(C)cc2C)C(C)(C(=O)NC2CCCCCC2)C1` (stereo not given), the “activity change, negative = inhibition” value was -5.65%.
For `CCC(=O)N1CCc2cc(CNC(=O)Nc3cc(OC)c(OC)c(OC)c3)ccc21`, the “activity change, negative = inhibition” value was 0.174%.
In the case of `[O][C@H]1[C@@H](O)[C@@H](CO)O[C@@H](O[C@@H]2[C@@H]3OC[C@H]2O[C@H](O[C@@H]2[C@@H](O)[C@H](C[C@@H]4[C@@H]5OC[C@H]4O[CH][C@@H]5O)O[C@H](CO)[C@@H]2OS(=O)(=O)O)[C@@H]3OS(=O)(=O)O)[C@@H]1O`, the “activity change, negative = inhibition” value is reported as -2.24%.
In the case of `CN(C)[C@@H]1C(=O)C(C(=O)NCN2CCCC2)C(=O)[C@@]2(O)C(=O)C3C(=O)c4c(O)cccc4[C@@](C)(O)[C@H]3C[C@@H]12` (stereo not given in full), the “activity change, negative = inhibition” value is reported as -3.07%.
With `Cc1cccc(-c2noc(-c3cc(C(C)C)[nH]n3)n2)c1` the Potency was 6.12 µM (active).
`COc1cccc(NC(=O)CSc2nc3cc(OC)c(OC)cc3c3nc(-c4ccccc4)nn23)c1` was tested, and the “activity change, negative = inhibition” value was -2.25%.
In the case of `COc1ccc(CNC(=O)C(C)n2nc(C)c3c(C)n(-c4ccccc4)nc3c2=O)c(OC)c1` (stereo not given), the “activity change, negative = inhibition” value is reported as -3.65%.
With `COc1ccc(OC(=O)c2nc(SCc3ccccc3C)ncc2Cl)cc1` the “activity change, negative = inhibition” value was 10.8%.
In the case of `Cc1cc(-c2ccccc2)n2nc(-c3ccc(Cl)cc3)cc2n1`, the “activity change, negative = inhibition” value is reported as -0.184%.
With `CNc1cccc(S(=O)(=O)N2CCCN(S(=O)(=O)c3ccc4c(c3)OCCO4)CC2)c1` the “activity change, negative = inhibition” value was -3.42%.
With `CCC(Sc1ncc(S(=O)(=O)c2ccc(Cl)cc2)c(=O)[nH]1)C(=O)Nc1ccc(OC)cc1` (stereo not given) the “activity change, negative = inhibition” value was 1.34%.
For `Cn1c(=O)[nH]c2cc(-c3noc(-c4cccc(Cl)c4)n3)ccc21`, the “activity change, negative = inhibition” value was 53%.
For `Cc1ccc(OC(C)C(=O)NCC2(N3CCOCC3)CCCCC2)cc1C` (stereo not given), the “activity change, negative = inhibition” value was 1.36%.
With `O=C(Cc1ccccc1)Nc1ccc2oc(-c3cccnc3)nc2c1` the “activity change, negative = inhibition” value was -9.51% [at 78.4 µM].
For `Cc1ccccc1NS(=O)(=O)c1ccc2[nH]c3c(c2c1)CCCCC3`, the “activity change, negative = inhibition” value was 2.48%.
For `C=C[C@](C)(O)CCC1C(=C)CC(O)C2C(C)(C)CCCC12C` (stereo not given in full), the “activity change, negative = inhibition” value was 0.164%.
With `CCCc1cc(=O)[nH]c(SCc2nc(-c3ccccc3F)no2)n1` the “activity change, negative = inhibition” value was 12.3%.
For `COC(=O)CN1C(=O)[C@@H]2[C@H](C1=O)[C@@H]1CC(C(=O)OC)=C[C@@H](C(=O)OC)C3C1=C(C(=O)C31CCCCC1)[C@@H]2C` (stereo not given in full), the “activity change, negative = inhibition” value was -1.19%.
With `O=C1c2ccccc2C(=O)N1c1cccc2cnccc12` the “activity change, negative = inhibition” value was 1.35%.
With `COc1ccccc1CNc1ccc(-c2nc(-c3cccnc3)no2)cc1[N+](=O)[O-]` the “activity change, negative = inhibition” value was -4.58%.
For `CCOC(=O)c1c(S(=O)(=O)N2CCCC(C(=O)Nc3cccc(C)n3)C2)c(C)n(C)c1C` (stereo not given), the “activity change, negative = inhibition” value was 8.05%.
In the case of `C[C@H](NC(c1ccc(F)cc1)c1ccc2cccnc2c1O)c1ccccc1` (stereo not given in full), the “activity change, negative = inhibition” value is reported as -7.17%.
In the case of `CNc1oc(-c2ccc3cnccc3c2)nc1C#N`, the “activity change, negative = inhibition” value is reported as -4.28%.
For `CCCCN(CCCC)C(=O)c1cc2c(=O)n3ccccc3nc2s1`, the “activity change, negative = inhibition” value was 2.17%.
